Data as given in PubChem BioAssay (NCATS).
Results filed as inconclusive are left out. A call without a number means that no potency is given here. Activity calls are given as the source filed them. Calls follow the shape of the dose curve; as a rule, active = well fitted cell-killing curve with a large enough effect; inconclusive = small, poorly fitted or top-dose-only effect; inactive = flat fitted curve, though single readings scatter.

assay: Cell Viability - LYMP2-023 (AID 975); details: LYMP2-023 lymphoblastoid cell viability; series mostly up to 92.2 µM; also: nearly all actives have a fitted effect of over 55% in size
Description: NIH Chemical Genomics Center [NCGC]
NIH Molecular Libraries Screening Centers Network [MLSCN]
National Institutes of Environmental Health Sciences [NIEHS]
National Toxicology Program [NTP]
We have developed a 1536-well cell-based assay for quantitative high throughput screening (qHTS) against a number of cell lines to determine in vitro cytotoxicity of small molecules. This particular assay uses a human lymphoblastoid cell line (LYMP2-023) purchased from Coriell Institute for Medical Research.
NCGC Assay Protocol Summary:
The CellTiter-Glo luminescent cell viability assay (Promega) is a homogeneous method to measure the number of viable cells in culture. The end point readout of this assay is based on quantitation of intracellular ATP, an indicator of metabolic activity, using the luciferase reaction. Luciferase catalyzes the oxidation of beetle Luciferin to oxyluciferin and light in the presence of ATP. The luminescent signal is proportional to amount of ATP present.
Using the CellTiter-Glo luminescent cell viability assay, the amount of cellular ATP was measured in the lymphoblastoid cell line with complete culture medium following compound treatment for 24 hours. The assay was performed in opaque white Kalypsys 1536-well plates. In the screen, tetraoctylammonium bromide was used as positive control. Library compounds were measured for their ability to cause acute toxicity in the cell line, as reflected by a decrease in intracellular ATP levels, in a concentration-dependent manner. […] AC50 values were determined from concentration-response data modeled with the standard Hill equation.
qHTS protocol for CellTiter Glo lymphoblastoid cellular assay
[Step] [Parameter] [Value] [Description]
1. Reagent; 5 uL; 2500 lymphoblastoid cells/well
2. Time; 5 hr; 37 C incubation
4. Controls; 23 nL; Tetraoctylammonium bromide 6.4pM to 92 uM
5. Time; 24 hr; 37 C incubation
6. Reagent; 5 uL; CellTiter Glo reagent
7. Time; 30 min; Room Temperature
8. Detection; Luminescence; Viewlux plate reader
Keywords: cell viability, cytotoxicity, lymphoblastoid cell line, luminescence, NTPHTS, NTPHTS_NCGC, NIEHS, DSSTox, MLSMR, MLSCN, NIH Roadmap, qHTS, NCGC
Potency is read from the fitted curve at half-maximal effect.

Row | Structure (SMILES) | Potency
1 | O=C1NC(=O)C(c2ccccc2)(c2ccccc2)N1 | inactive
2 | CCCCC1C(=O)N(c2ccccc2)N(c2ccccc2)C1=O | inactive
3 | CCCNC(=O)NS(=O)(=O)c1ccc(Cl)cc1 | inactive
4 | CCn1cc(C(=O)O)c(=O)c2ccc(C)nc21 | inactive
5 | CC(=O)c1ccc(S(=O)(=O)NC(=O)NC2CCCCC2)cc1 | inactive
6 | CN(C)CCC(c1ccccc1)c1ccccn1 (stereo not drawn) | inactive
7 | CC(=O)O[C@]1(C(C)=O)CC[C@H]2[C@@H]3C=C(Cl)C4=CC(=O)[C@@H]5C[C@@H]5[C@]4(C)[C@H]3CC[C@@]21C | inactive
8 | CC1=C(/C=C/C(C)=C/C=C/C(C)=C/C(=O)Nc2ccc(O)cc2)C(C)(C)CCC1 | 50.1 µM (active)
9 | O=c1[nH]cnc2c1ncn2[C@H]1CC[C@@H](CO)O1 | inactive
10 | O=C(O)Cc1cccc2ccccc12 | inactive
11 | CC/C(=C(\c1ccccc1)c1ccc(OCCN(C)C)cc1)c1ccccc1 | 50.1 µM (active)
12 | O=c1c(-c2ccc(O)cc2)coc2cc(O)ccc12 | inactive
13 | O=c1c(O)c(-c2ccc(O)cc2)oc2cc(O)cc(O)c12 | inactive
